# Assay results from PubChem BioAssay AID1347420 (Sanford-Burnham Center for Chemical Genomics, 2020).
# Screen size: about 1,300 compounds; about 980 (75%) were called active. Another 4% or so got no clear call; they are omitted. This is one part of the list.
# Biological target: Sulfhydryl oxidase 1 (Homo sapiens) (UniProt O00391)
# Assay: inhibition of human sulfhydryl oxidase QSOX1 – biochemical, HyperBlu H2O2 luminescence, HTS, primary screen (AID 1347420); note: values above 100% were filed as inconclusive
# Settings: recombinant QSOX1, HyperBlu H2O2 luminescence; at 12.5 µM; hits give high values; active = any value above zero
# Chain of Sulfhydryl oxidase 1 (Homo sapiens) (O00391 whole entry, looked up): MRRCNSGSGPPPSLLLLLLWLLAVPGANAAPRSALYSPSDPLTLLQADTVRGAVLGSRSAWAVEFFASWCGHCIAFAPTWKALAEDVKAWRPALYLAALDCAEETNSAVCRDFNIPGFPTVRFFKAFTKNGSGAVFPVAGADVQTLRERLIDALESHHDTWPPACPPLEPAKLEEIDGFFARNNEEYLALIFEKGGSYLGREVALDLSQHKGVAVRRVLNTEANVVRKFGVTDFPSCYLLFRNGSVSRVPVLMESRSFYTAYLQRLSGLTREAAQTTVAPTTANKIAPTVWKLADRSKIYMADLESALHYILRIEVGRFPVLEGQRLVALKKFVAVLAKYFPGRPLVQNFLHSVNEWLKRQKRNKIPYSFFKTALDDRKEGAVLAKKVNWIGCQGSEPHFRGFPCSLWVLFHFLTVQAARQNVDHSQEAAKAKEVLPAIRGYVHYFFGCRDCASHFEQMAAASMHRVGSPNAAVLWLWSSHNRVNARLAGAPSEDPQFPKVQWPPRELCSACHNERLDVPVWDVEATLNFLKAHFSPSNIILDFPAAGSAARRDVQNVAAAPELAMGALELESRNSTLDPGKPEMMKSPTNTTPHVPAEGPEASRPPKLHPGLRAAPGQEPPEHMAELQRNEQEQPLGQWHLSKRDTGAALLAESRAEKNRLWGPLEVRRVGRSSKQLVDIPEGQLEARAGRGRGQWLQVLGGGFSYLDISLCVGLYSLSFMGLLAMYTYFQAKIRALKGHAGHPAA
row,Structure (SMILES),inhibition
1,OC[C@H]1O[C@@H](n2cnc3c(NC4CCCC4)ncnc32)C(O)[C@H]1O (stereo partly drawn),4% (active)
2,Nc1nc2c(ncn2[C@@H]2O[C@H](CO)[C@@H](O)[C@@H]2O)c(=O)[nH]1,7.5% (active)
3,CC(=O)NNC(=O)N1Cc2ccccc2Oc2ccc(Cl)cc21,17.2% (active)
4,CCCCCCC/C=C\CCCCCCCCC(=O)O,11% (active)
5,O=C(O)CCc1ccc(NCc2cccc(Oc3ccccc3)c2)cc1,41.7% (active)
6,NC(CO)C(=O)NNCc1ccc(O)c(O)c1O (stereo not drawn),24.2% (active)
7,COc1cc2c(CCNC(C)=O)c[nH]c2cc1Cl,14.3% (active)
8,COc1cc(Cc2cnc(N)nc2N)cc(OC)c1OC,-13.7% (inactive)
9,CC1=C(/C=C/C(C)=C/C=C/C(C)=C/C(=O)Nc2ccc(O)cc2)C(C)(C)CCC1,29.7% (active)
10,Nc1nc(OCC2CCCCC2)c2[nH]cnc2n1,11.1% (active)
11,CC(C)c1cccc(C(C)C)c1N1C(=O)c2ccc(O)cc2C1=O,-98.1% (inactive)
12,O=C1O/C(=C/Br)CCC1c1cccc2ccccc12 (stereo not drawn),-10.8% (inactive)
13,CN(C)CCCO[C@@H]1[C@H]2OC(C)(C)O[C@H]2O[C@@H]1C(O)CO (stereo partly drawn),14.7% (active)
14,COCCCC/C(=N\OCCN)c1ccc(C(F)(F)F)cc1,9.6% (active)
15,CCN(CC)CCCN(c1ccccc1)C1Cc2ccccc2C1,94.2% (active)
16,O=C1Cc2c([nH]c3ccc(Br)cc23)-c2ccccc2N1,1.7% (active)
17,OC(CCN1CCCCC1)(c1ccccc1)C1CCCCC1 (stereo not drawn),-1.3% (inactive)
18,N=C(N)SCCc1cnc[nH]1,-0.5% (inactive)
19,Fc1cccc(/C=N/N=C/c2cccc(F)c2)c1,-1.8% (inactive)
20,CC(C)(C)C(=O)Oc1ccc(S(=O)(=O)Nc2ccccc2C(=O)NCC(=O)O)cc1,18.6% (active)
21,O=c1[nH]ccc2c(O)cccc12,41.9% (active)
22,O=C(O)C1CCCN(CCC=C(c2ccccc2)c2ccccc2)C1 (stereo not drawn),3.5% (active)
23,Cc1cccc(-c2[nH]c(C(C)(C)C)nc2-c2ccc3nccnc3c2)n1,-12.5% (inactive)
